Rows were chosen to be rich in hits. Some 14% of all compounds tested hit in one or more screens of this group.
FBPA Giardia inh – Giardia lamblia aldolase inhibition; A8B2U2; purified Giardia FBPA; Potency, µM (series often up to 59.6 µM), for the others: at the highest dose activity, negative = inhibition, hits mostly inhibitors; 290,000 compounds, 0.71% hits; AID 2451; also: potency is read from the fitted curve at half-maximal effect; nearly all actives have a fitted effect of over 55% in size
Target sequence (A8B2U2 whole entry, looked up): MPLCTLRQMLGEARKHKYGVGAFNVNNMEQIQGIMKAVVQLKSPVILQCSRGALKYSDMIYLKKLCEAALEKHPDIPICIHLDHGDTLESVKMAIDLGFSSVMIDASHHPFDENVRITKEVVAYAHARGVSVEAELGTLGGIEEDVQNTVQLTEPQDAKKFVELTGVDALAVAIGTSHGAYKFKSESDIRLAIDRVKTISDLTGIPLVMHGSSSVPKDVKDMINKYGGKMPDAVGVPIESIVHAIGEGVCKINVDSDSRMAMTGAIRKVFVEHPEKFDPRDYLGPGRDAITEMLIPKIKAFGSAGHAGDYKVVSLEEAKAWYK
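Giardia FBPA (40 nM reagent) was preincubated 10 min at RT with compound (up to 57.5 uM final), then substrate plus GAPDH/TPI/NAD/arsenate coupling system with diaphorase/resazurin was added; resorufin fluorescence (525/598 nm) was read after 20 min.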
HCMV inh – blocks human cytomegalovirus replication. HFF cells, HCMV-luciferase reporter, 72 h; hits give low values. activity change, negative = inhibition, % at 57.5 µM. 410,000 compounds, 4.5% hits. AID 1259415; in the data active = activity change below about -60%; inconclusive = no clear call, values can overlap the other calls; inactive = above about -39%
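Cell-based, HFFs, 1000 cells/well, 16 h 37C; cpds in DMSO + HCMV-luc, MOI 1 PFU/cell; 72 h 37C; OneGlo luminescence after 5 min RT; norm. to buffer vs Salinomycin 10uM.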
Pf growth 48h – inhibits P. falciparum growth in the first generation, 48 h; P. falciparum luciferase growth in erythrocytes, 48 h; Potency, µM (top dose mostly 28.7 µM), for the others: top-dose activity change, negative = inhibition, usual class: inhibitors; AID 504832; 310,000 compounds, 5.9% hits; also: potency is read from the fitted curve at half-maximal effect
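Luciferase-expressing P. falciparum in infected erythrocytes (2% hematocrit, 0.1% parasitemia final) in RPMI 1640/0.5% Albumax were exposed to compound for 48 hours at 37 C, 5% CO2; growth read as luminescence.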
Pf growth 96h – P. falciparum growth inhibition at 96 hour, primary screen for plastid delayed-death inhibitors; P. falciparum luciferase reporter growth, 96 h; Potency, µM (series often up to 28.7 µM), for the others: top-dose activity change, negative = inhibition, usual class: inhibitors; 320,000 compounds, 6.9% hits; AID 504834; also: potency is read from the fitted curve at half-maximal effect
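Readout is luminescence from an integrated firefly luciferase in P. falciparum. Red cells, 2% hematocrit and 0.05% parasitemia final, were cultured with compound through two parasite generations (96 hours) at 37 C, 5% CO2.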
Sm TGR block – S. mansoni TGR enzyme inhibition; purified TGR, DTNB reduction, TNB absorbance 405 nm; Potency, µM (doses to about 114 µM), without a hit: top-dose activity change, negative = inhibition, usual class: inhibitors; 360,000 compounds, 3% hits; AID 485364; also: potency is read from the fitted curve at half-maximal effect; nearly all actives have a fitted effect of over 60% in size
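First, TGR (20 nM dispensed) and NADPH were mixed with compound. Second, a 15 min room-temperature incubation followed. Third, further NADPH and then DTNB were added to start the reaction. Finally, TNB absorbance was monitored kinetically.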
* = called active by the depositor; ? = inconclusive; . = no result given; [ ] = another dose, or the depositor's remark. Unless noted, calls follow the shape of the dose curve; as a rule, active = well fitted curve in the direction sought with a large enough effect; inconclusive = small, poorly fitted or top-dose-only effect, or another doubt; inactive = no such curve, though single readings can be large; an effect the other way counts as inactive or inconclusive. % is scaled to controls: 0 for no effect and ±100 for the full control effect.

SMILES	FBPA Giardia inh	HCMV inh	Pf growth 48h	Pf growth 96h	Sm TGR block
O=C(Nc1ccc(S(=O)(=O)N2CCCCC2)cc1)C1CC(=O)N(c2ccccc2)C1 (stereo not given)	-6.4%	-10.4	-22.8%	?	4.0%
CC(=O)Nc1ccccc1O	4.6%	-33.0	4.3%	10.1%	4.7%
CC(O)C1C=CC=CC(=O)OC2CC3OC4C5OC5(C)C(O)CC4(COC(=O)C(O)C(C)CCO1)C2(C)C31CO1 (stereo not given)	.	-97.9*	.	.	.
O=C1CC(N2CCN(Cc3ccc4c(c3)OCO4)CC2)C(=O)N1CCc1ccccc1 (stereo not given)	-2.2%	-34.8	5.8%	-7.8%	?
COc1cccc(-c2nn(C)c3sc(C(=O)NCc4ccc(OC)cc4OC)cc23)c1	.	-38.7	.	.	10.5%
CCN(C(=O)CN1C(=O)S/C(=C\c2cccc(OC)c2)C1=O)C1CCS(=O)(=O)C1 (stereo not given)	.	?	?	8.28µM*	-7.9%
COc1ccc(N2CC(NC(=O)CCCc3ccccc3)CC2=O)cc1 (stereo not given)	.	9.1	.	.	6.8%
CCCn1c(NC(=O)C2CCN(C(=O)c3ccccc3C)CC2)nc2ccccc21	.	-28.3	11.7µM*	?	-1.7%
CCOC(=O)c1ccccc1NC(=O)N(Cc1ccc(CC)cc1)Cc1cn[nH]c1-c1ccc(OC)cc1	.	-63.2*	.	.	0.1%
C=C1C(=O)O[C@H]2C[C@@H](C)[C@@H]3C=CC(=O)[C@@]3(C)C[C@H]12	2.9%	-99.1*	5.22µM*	8.28µM*	35.5µM*
Cc1noc(C)c1S(=O)(=O)NCCc1csc2nc(-c3ccc(F)cc3)nn12	.	54.5	.	.	-1.2%
O=C(NNC(=O)c1ccc(-c2ccc([N+](=O)[O-])cc2)o1)c1ccncc1	.	1.8	-24.4%	-26.1%	-11.7%
CCOc1ccc2nc(NC(=O)CSc3nc4ccccc4c(=O)n3Cc3ccco3)sc2c1	3.2%	-11.4	?	1.31µM*	-17.0%
O=C(Nc1cccc([N+](=O)[O-])c1)N1CCCCCC1	.	-3.2	23.4%	3.7µM*	1.6%
CCN1C(=O)[C@H]2[C@@H](c3ccc(-c4ccc(F)cc4)c(OC)c3)N[C@@](Cc3ccccc3)(C(=O)OC)[C@H]2C1=O	.	25.0	.	.	.
O=C(Cn1c2ccc(F)cc2c2nc3n(c(=O)c21)CCS3)Nc1ccc(Cl)cc1F	-2.7%	?	?	-0.2%	-6.7%
COCCNC(=O)C1(C)CCCN(CCOc2ccc(Cl)cc2)C1 (stereo not given)	.	-1.1	.	.	.
CC(C)C[C@@H](CC(=O)N[C@@H](CCCN)CC(=O)N[C@@H]1CCCC[C@H]1C(=O)N[C@H](CC(=O)N[C@@H](CCC(=O)O)CC(=O)O)CC(C)C)NC(=O)[C@@H]1CCCC[C@H]1N	-15.5%	.	.	.	.
Cc1ccc2c(c1)C(c1ccccc1)N(C(=O)c1ccccc1F)CC(=O)N2 (stereo not given)	.	18.9	.	.	-11.7%
COC(=O)C1=C(c2ccc3ccccc3c2)C[C@@H]2CC[C@H]1N2C(=O)N1CCCC1	.	.	9.28µM*	?	-19.4%
Cc1cc(C)cc(NC(=O)c2cccc(NC(=O)c3ccco3)c2)c1	.	10.5	.	.	.
COc1cc(/C=C/C(=O)N(C)CC(=O)Nc2ccccc2Br)cc2c1OCCO2	.	-27.6	8.28µM*	?	-1.2%
O=C1CCCc2oc3c(cc(NS(=O)(=O)c4ccc5c6c(cccc46)C(=O)N5)c4ccccc43)c21	?	?	?	11.7µM*	-4.0%
N#Cc1c(C(F)(F)F)cc(-c2ccc(Cl)c(Cl)c2)nc1SCCN1CCOCC1	11.4%	33.2	?	2.33µM*	-13.4%
O=C(CCCCCNC(=O)c1ccccc1)N/N=C/c1ccc(F)cc1	-3.9%	-18.3	13.1µM*	?	4.1%
Cc1ccc(S(=O)(=O)Nc2ccc(NC(=O)Nc3cccc(C(F)(F)F)c3)cc2)cc1	-4.3%	-61.6*	13.1µM*	?	-1.9%
O=C(COc1ccc(Br)cc1)NCCO	13.6%	-13.7	35.3%	?	-0.5%
N#Cc1nc(Nc2cc(F)cc(F)c2)c2ncn(CC(F)F)c2n1	.	30.7	?	0.294µM*	-5.7%
COc1ccccc1/C=C/C(=O)N1CCCC1	0.8%	39.2	47.9%	37.7%	6.8%

Screening results (PubChem BioAssay)
